According to PubChem BioAssay (Tox21):
“And” between values parts separate entries of the source, which are not always exact repeats. Identical values can stand only once. Records with an inconclusive call do not appear. The source made the active and inactive calls. Calls come from the whole dose curve; as a rule, active = well fitted curve in the direction sought with a large enough effect in the repeat runs; inconclusive = weak or mixed curves; inactive = no such curve, though single readings can be large; an effect the other way counts as inactive or inconclusive.

Tests used:
[1] = qHTS RealTime-Glo MT Cell Viability Assay in HepG2 cells - 40 hour (AID 1224870); note: nearly all actives have a fitted effect of over 50% in size
Procedure, shortened: (§1)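 HepG2 cells (600/well) mixed with RealTime-Glo MT reagent, settled 5 h at 37 C/5% CO2 before compound addition. Nonlytic NanoLuc luminescence from viable-cell prosubstrate reduction read repeatedly during 40 h treatment at 37 C.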

[2] = A CellTox Green Cytotoxicity Assay to monitor cytotoxicity in HEK293 cells - 40 hour (AID 1224871); note: nearly all actives have a fitted effect of over 45% in size
Procedure, shortened: (§2)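 Each value comes from one timepoint of a single continuous run in which HEK293 cells with CellTox Green were exposed to compound for up to 40 h at 37 C, dye fluorescence rising with cell death.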

[3] = qHTS RealTime-Glo MT Cell Viability Assay in HEK293 cells - 16 hour (AID 1224872); note: top concentration of the series differs between compounds; nearly all actives have a fitted effect of over 50% in size
Procedure, shortened: (§3)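 HEK293 cells seeded with NanoLuc/prosubstrate reagent, rested 5 h at 37 C, then dosed and kept at 37 C up to 40 h. Nonlytic real-time luminescence from viable cells read at 0, 8, 16, 24, 32 and 40 h.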

[4] = qHTS RealTime-Glo MT Cell Viability Assay in HepG2 cells - 8 hour (AID 1224873); note: nearly all actives have a fitted effect of over 55% in size
Procedure, shortened: as §1

[5] = qHTS RealTime-Glo MT Cell Viability Assay in HEK293 cells - 40 hour (AID 1224874); conditions: RealTime-Glo luminescence; max response: hits give low values; note: nearly all actives have a fitted effect of over 50% in size
Procedure, shortened: (§4)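 qHTS format; HEK293 cells with NanoLuc/prosubstrate reagent, 37 C/5% CO2 for 5 h pre-dosing; compounds 23 nL in DMSO; luminescence at each time point reflects viable cells.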

[6] = A CellTox Green Cytotoxicity Assay to monitor cytotoxicity in HEK293 cells - 24 hour (AID 1224875); note: series mostly up to about 77 µM; nearly all actives have a fitted effect of over 45% in size
Procedure, shortened: as §2

[7] = A CellTox Green Cytotoxicity Assay to monitor cytotoxicity in HepG2 cells - 16 hour (AID 1224876); note: nearly all actives have a fitted effect of over 45% in size
Procedure, shortened: (§5)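 Continuous culture of HepG2 cells with a membrane-impermeant DNA dye; rising fluorescence marks dead cells. Compound exposure lasted up to 40 h at 37 C, with reads every 8 h from 0 h.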

[8] = qHTS RealTime-Glo MT Cell Viability Assay in HepG2 cells - 32 hour (AID 1224877); note: nearly all actives have a fitted effect of over 55% in size
Procedure, shortened: (§6)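 HepG2 cells (600/well) were dispensed with RealTime-Glo reagents, incubated 5 h at 37 °C, then treated with compounds in DMSO for up to 40 h. Nonlytic NanoLuc luminescence reflecting viable cells was read at each stated time point.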

[9] = A CellTox Green Cytotoxicity Assay to monitor cytotoxicity in HepG2 cells - 24 hour (AID 1224878); note: nearly all actives have a fitted effect of over 45% in size
Procedure, shortened: as §5

[10] = A CellTox Green Cytotoxicity Assay to monitor cytotoxicity in HepG2 cells - 40 hour (AID 1224879); note: nearly all actives have a fitted effect of over 40% in size
Procedure, shortened: as §5

[11] = qHTS RealTime-Glo MT Cell Viability Assay in HEK293 cells - 0 hour (AID 1224880)
Procedure, shortened: as §4

[12] = A CellTox Green Cytotoxicity Assay to monitor cytotoxicity in HEK293 cells - 32 hour (AID 1224881); note: nearly all actives have a fitted effect of over 40% in size
Procedure, shortened: as §2

[13] = A CellTox Green Cytotoxicity Assay to monitor cytotoxicity in HepG2 cells - 0 hour (AID 1224882); note: nearly all actives have a fitted effect of over 35% in size
Procedure, shortened: as §5

[14] = A CellTox Green Cytotoxicity Assay to monitor cytotoxicity in HepG2 cells - 32 hour (AID 1224883); note: nearly all actives have a fitted effect of over 50% in size
Procedure, shortened: as §5

[15] = A CellTox Green Cytotoxicity Assay to monitor cytotoxicity in HEK293 cells - 8 hour (AID 1224884); note: nearly all actives have a fitted effect of over 35% in size
Procedure, shortened: as §2

[16] = qHTS RealTime-Glo MT Cell Viability Assay in HEK293 cells - 24 hour (AID 1224886)
Procedure, shortened: as §3

[17] = qHTS RealTime-Glo MT Cell Viability Assay in HEK293 cells - 8 hour (AID 1224887)
Procedure, shortened: as §4

[18] = A CellTox Green Cytotoxicity Assay to monitor cytotoxicity in HEK293 cells - 16 hour (AID 1224888); note: nearly all actives have a fitted effect of over 35% in size
Procedure, shortened: as §2

[19] = qHTS RealTime-Glo MT Cell Viability Assay in HepG2 cells - 0 hour (AID 1224889); note: nearly all actives have a fitted effect of over 50% in size
Procedure, shortened: as §6

[20] = qHTS RealTime-Glo MT Cell Viability Assay in HepG2 cells - 16 hour (AID 1224885); note: nearly all actives have a fitted effect of over 50% in size
Procedure, shortened: as §6
% is set by controls: 0 for no effect and ±100 for the full control effect.

OCCCCO
inactive: outcome [1] | Potency [2] | outcome [3] | outcome [4] | max response [5] 2.32% and 1.82% | Potency [6] | Potency [7] | outcome [8] | Potency [9] | Potency [10] | outcome [11] | Potency [12] | Potency [13] | Potency [14] | Potency [15] | outcome [16] | outcome [17] | Potency [18] | outcome [19]

CNC(=O)O/N=C(\SC)C(=O)N(C)C
inactive: outcome [1] | Potency [2] | outcome [3] | outcome [4] | max response [5] -3.21% and 9.55% | Potency [6] | Potency [7] | outcome [8] | Potency [9] | Potency [10] | outcome [11] | Potency [12] | Potency [13] | Potency [14] | Potency [15] | outcome [16] | outcome [17] | Potency [18] | outcome [19]

Cc1cccc(C)c1N
inactive: outcome [1] | Potency [2] | outcome [3] | outcome [4] | max response [5] -0.963% and 19.7% | Potency [6] | Potency [7] | outcome [8] | Potency [9] | Potency [10] | outcome [11] | Potency [12] | Potency [13] | Potency [14] | Potency [15] | outcome [16] | outcome [17] | Potency [18] | outcome [19]

C=CCN=C=S
inactive: outcome [1] | Potency [2] | outcome [3] | outcome [4] | max response [5] 17.8% and 1.95% | Potency [6] | Potency [7] | outcome [8] | Potency [9] | Potency [10] | outcome [11] | Potency [12] | Potency [13] | Potency [14] | Potency [15] | outcome [16] | outcome [17] | Potency [18] | outcome [19]

O=S(=O)(O)OOS(=O)(=O)O
inactive: outcome [1] | Potency [2] | outcome [3] | outcome [4] | max response [5] 2.97% [middle of 4 runs] | Potency [6] | Potency [7] | outcome [8] | Potency [9] | Potency [10] | outcome [11] | Potency [12] | Potency [13] | Potency [14] | Potency [15] | outcome [16] | outcome [17] | Potency [18] | outcome [19]

ClCCOCCCl
inactive: outcome [1] | Potency [2] | outcome [3] | outcome [4] | max response [5] -3.17% and -5.17% | Potency [6] | Potency [7] | outcome [8] | Potency [9] | Potency [10] | outcome [11] | Potency [12] | Potency [13] | Potency [15] | outcome [20] | outcome [16] | outcome [17] | Potency [18] | outcome [19]

CNc1cnn(-c2cccc(C(F)(F)F)c2)c(=O)c1Cl
inactive: outcome [1] | Potency [2] | outcome [3] | outcome [4] | max response [5] -24.9% and -29.1% | Potency [6] | Potency [7] | outcome [8] | Potency [9] | Potency [10] | outcome [11] | Potency [12] | Potency [13] | Potency [14] | Potency [15] | outcome [16] | outcome [17] | Potency [18] | outcome [19]

Cc1ccc(O)c(C)c1
inactive: outcome [1] | Potency [2] | outcome [3] | outcome [4] | max response [5] 4.17% and 0.581% | Potency [6] | Potency [7] | outcome [8] | Potency [9] | Potency [10] | outcome [11] | Potency [12] | Potency [13] | Potency [15] | outcome [20] | outcome [16] | outcome [17] | Potency [18] | outcome [19]

Cl/C=C/Cl
inactive: outcome [1] | Potency [2] | outcome [3] | outcome [4] | max response [5] -5.85% and -1.58% and 0.395% | Potency [6] | Potency [7] | outcome [8] | Potency [9] | Potency [10] | outcome [11] | Potency [12] | Potency [13] | Potency [14] | Potency [15] | outcome [16] | outcome [17] | Potency [18] | outcome [19]

CNC(=O)Oc1cccc2ccccc12
inactive: outcome [1] | Potency [2] | outcome [3] | outcome [4] | max response [5] -29.1% and -20.7% and -13.7% | Potency [6] | Potency [7] | outcome [8] | Potency [9] | Potency [10] | outcome [11] | Potency [12] | Potency [13] | Potency [15] | outcome [20] | outcome [16] | outcome [17] | Potency [18] | outcome [19]

CN(C)CCC#N
inactive: outcome [1] | Potency [2] | outcome [3] | outcome [4] | max response [5] 6.53% and 12.6% | Potency [6] | Potency [7] | outcome [8] | Potency [9] | Potency [10] | outcome [11] | Potency [12] | Potency [13] | Potency [14] | Potency [15] | outcome [16] | outcome [17] | Potency [18] | outcome [19]

Cc1cc(Cl)ccc1OC(C)C(=O)O (configuration not stated)
inactive: outcome [1] | Potency [2] | outcome [3] | outcome [4] | max response [5] 3.64% and -1.48% | Potency [6] | Potency [7] | outcome [8] | Potency [9] | Potency [10] | outcome [11] | Potency [12] | Potency [13] | Potency [14] | Potency [15] | outcome [16] | outcome [17] | Potency [18] | outcome [19]

COC(C)(C)CCCC(C)C/C=C/C(C)=C/C(=O)OC(C)C (configuration not stated)
inactive: outcome [1] | Potency [2] | outcome [3] | outcome [4] | max response [5] 0.0106% | Potency [6] | Potency [7] | outcome [8] | Potency [9] | Potency [10] | outcome [11] | Potency [12] | Potency [13] | Potency [15] | outcome [20] | outcome [16] | outcome [17] | Potency [18] | outcome [19]
